Laboratory results as given in the supplement of paper PMC8728848.
Only a selection was taken, and the strongest signals are over-represented in it overall.

Assays:
Experiment in all cases: glycan array binding signal (z-score within array); higher = stronger binding
Settings in all cases: glycan notation: IUPAC condensed, linker removed
[1] = biological target: Fuc(a1-2)Gal(b1-4)GlcNAc(b1-2)[Fuc(a1-2)Gal(b1-4)GlcNAc(b1-4)]Man(a1-3)[Fuc(a1-2)Gal(b1-4)GlcNAc(b1-2)Man(a1-6)]Man(b1-4)GlcNAc(b1-4)GlcNAc
Method in brief: (§1)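 The Consortium for Functional Glycomics database supplied 3228 glycan arrays, of which those lacking an available protein sequence were dropped. The binding signal, a within-array Z-score, was averaged across arrays of the same protein sequence and across linkers. Negative scores can be read as non-binding.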

[2] = biological target: Fuc(a1-2)Gal(b1-4)GlcNAc(b1-3)[Fuc(a1-2)Gal(b1-4)GlcNAc(b1-6)]GalNAc
Method in brief: as §1

[3] = biological target: Fuc(a1-2)Gal(b1-4)GlcNAc(b1-6)GalNAc
Method in brief: as §1

[4] = biological target: Fuc(a1-2)[Gal(a1-3)]Gal(b1-3)GlcNAc(b1-6)GalNAc
Method in brief: as §1

[5] = biological target: Fuc(a1-2)[Gal(a1-3)]Gal(b1-4)GlcNAc
Method in brief: as §1

[6] = biological target: Fuc(a1-2)[Gal(a1-3)]Gal(b1-4)GlcNAc(b1-2)Man
Method in brief: as §1

[7] = biological target: Fuc(a1-2)[Gal(a1-3)]Gal(b1-4)GlcNAc(b1-3)[Fuc(a1-2)[Gal(a1-3)]Gal(b1-4)GlcNAc(b1-6)]GalNAc
Method in brief: as §1

[8] = biological target: Fuc(a1-2)[GalNAc(a1-3)]Gal(b1-4)GlcNAc(b1-6)GalNAc
Method in brief: as §1

[9] = biological target: Fuc(a1-2)[GalNAc(a1-4)]Gal(b1-4)GlcNAc
Method in brief: as §1

[10] = biological target: Gal(a1-4)Gal(b1-4)GlcNAc(b1-2)Man(a1-3)[Gal(a1-4)Gal(b1-4)GlcNAc(b1-2)Man(a1-6)]Man(b1-4)GlcNAc(b1-4)GlcNAc
Method in brief: as §1

Gal(b1-3)Gal = biological target: Gal(b1-3)Gal
Method in brief: as §1

[11] = biological target: Gal(b1-3)GlcNAc(b1-6)[Gal(b1-3)]GalNAc
Method in brief: as §1

[12] = biological target: Gal(b1-3)[Fuc(a1-4)]GlcNAc(b1-2)Man(a1-3)[Gal(b1-3)[Fuc(a1-4)]GlcNAc(b1-2)Man(a1-6)]Man(b1-4)GlcNAc(b1-4)[Fuc(a1-6)]GlcNAc
Method in brief: as §1

[13] = biological target: Gal(b1-4)GlcNAc(b1-2)Man(a1-3)[Gal(b1-4)GlcNAc(b1-2)Man(a1-6)]Man(b1-4)GlcNAc(b1-4)GlcNAc
Method in brief: as §1

[14] = biological target: Gal(b1-4)GlcNAc(b1-2)Man(a1-3)[GlcNAc(b1-4)][Gal(b1-4)GlcNAc(b1-2)Man(a1-6)]Man(b1-4)GlcNAc(b1-4)GlcNAc
Method in brief: as §1

[15] = biological target: Gal(b1-4)GlcNAc(b1-2)[Gal(b1-4)GlcNAc(b1-4)]Man(a1-3)[GlcNAc(b1-4)][Gal(b1-4)GlcNAc(b1-2)[Gal(b1-4)GlcNAc(b1-6)]Man(a1-6)]Man(b1-4)GlcNAc(b1-4)GlcNAc
Method in brief: as §1

[16] = biological target: Gal(b1-4)GlcNAc(b1-2)[Gal(b1-4)GlcNAc(b1-6)]Man(a1-6)[GlcNAc(b1-4)][Gal(b1-4)GlcNAc(b1-2)Man(a1-3)]Man(b1-4)GlcNAc(b1-4)GlcNAc
Method in brief: as §1

[17] = biological target: Gal(b1-4)GlcNAc(b1-3)Gal(b1-4)GlcNAc(b1-3)Gal(b1-4)GlcNAc(b1-2)Man(a1-3)[Gal(b1-4)GlcNAc(b1-3)Gal(b1-4)GlcNAc(b1-3)Gal(b1-4)GlcNAc(b1-2)Man(a1-6)]Man(b1-4)GlcNAc(b1-4)GlcNAc
Method in brief: as §1

[18] = biological target: Gal(b1-4)GlcNAc(b1-3)Gal(b1-4)GlcNAc(b1-3)Gal(b1-4)GlcNAc(b1-3)Gal(b1-4)GlcNAc(b1-2)[Gal(b1-4)GlcNAc(b1-3)Gal(b1-4)GlcNAc(b1-3)Gal(b1-4)GlcNAc(b1-3)Gal(b1-4)GlcNAc(b1-6)]Man(a1-6)[Gal(b1-4)GlcNAc(b1-3)Gal(b1-4)GlcNAc(b1-3)Gal(b1-4)GlcNAc(b1-3)Gal(b1-4)GlcNAc(b1-2)Man(a1-3)]Man(b1-4)GlcNAc(b1-4)[Fuc(a1-6)]GlcNAc
Method in brief: as §1

[19] = biological target: Gal(b1-4)GlcNAc(b1-3)Gal(b1-4)GlcNAc(b1-3)Gal(b1-4)GlcNAc(b1-3)Gal(b1-4)GlcNAc(b1-3)Gal(b1-4)GlcNAc(b1-3)Gal(b1-4)GlcNAc(b1-2)Man(a1-3)[Gal(b1-4)GlcNAc(b1-3)Gal(b1-4)GlcNAc(b1-3)Gal(b1-4)GlcNAc(b1-3)Gal(b1-4)GlcNAc(b1-3)Gal(b1-4)GlcNAc(b1-3)Gal(b1-4)GlcNAc(b1-2)Man(a1-6)]Man(b1-4)GlcNAc(b1-4)GlcNAc
Method in brief: as §1

Gal3S(b1-4)Glc6S = biological target: Gal3S(b1-4)Glc6S
Method in brief: as §1

Gal6S(b1-4)GlcNAc6S = biological target: Gal6S(b1-4)GlcNAc6S
Method in brief: as §1

GalNAc(a1-3)Gal = biological target: GalNAc(a1-3)Gal
Method in brief: as §1

GalNAc(a1-3)GalNAc = biological target: GalNAc(a1-3)GalNAc
Method in brief: as §1

GalNAc(b1-3)GalNAc = biological target: GalNAc(b1-3)GalNAc
Method in brief: as §1

GalNAc(b1-4)GlcNAc = biological target: GalNAc(b1-4)GlcNAc
Method in brief: as §1

[20] = biological target: GalNAc(b1-4)GlcNAc(b1-2)Man
Method in brief: as §1

GalNAc(b1-4)GlcNAc6S = biological target: GalNAc(b1-4)GlcNAc6S
Method in brief: as §1

GalNAc(b1-6)GalNAc = biological target: GalNAc(b1-6)GalNAc
Method in brief: as §1

GlcA(b1-3)Gal = biological target: GlcA(b1-3)Gal
Method in brief: as §1

B1: Cohesin-marm-DC-ASGPR (protein)
chain: LDITSHHHHHHDDLDAVRIKVDTVNAKPGDTVRIPVRFSGIPSKGIANCDFVYSYDPNVLEIIEIEPGDIIVDPNPDKSFDTAVYPDRKIIVFLFAEDSGTGAYAITKDGVFATIVAKVKEGAPNGLSVIKFVEVGGFANNDLVEQKTQFFDGGVNVGDTTEPATPTTPVTTPTTTDDLDAASSKFQRDLVTLRTDFSNFTSNTLAEIQALTSQGSSLQETIASLKAEVEGHKQELQAGASELQEHNKQKAHLGRCPHTCVCPSSFVCVPVHSEILLRVQQLVQDLNKLSCQVAILKNNATTERTCCPINWVEHQGSCYWFSRSGKTWPEAERYCQLENTHLVVINSREEQNFVQAHLGSAYTWMGLSDPEGVWKWVDGTDYSSGFQNWKPGQPDDWQGHGLGGGEDCAHFHPDGRWNDDVCQRSYHWVCEAGLTQASQDSHAS
glycan array binding signal (z-score) [1]: -0.267
glycan array binding signal (z-score) [2]: -0.236
glycan array binding signal (z-score) [3]: 4.84
glycan array binding signal (z-score) [4]: 4.11
glycan array binding signal (z-score) [5]: -0.282
glycan array binding signal (z-score) [6]: -0.239
glycan array binding signal (z-score) [7]: -0.22
glycan array binding signal (z-score) [8]: 4.32
glycan array binding signal (z-score) [9]: 4.11
glycan array binding signal (z-score) [10]: -0.267
glycan array binding signal (z-score) (Gal(b1-3)Gal): -0.286
glycan array binding signal (z-score) [11]: -0.272
glycan array binding signal (z-score) [12]: -0.265
glycan array binding signal (z-score) [13]: -0.277
glycan array binding signal (z-score) [14]: -0.308
glycan array binding signal (z-score) [15]: -0.268
glycan array binding signal (z-score) [16]: -0.307
glycan array binding signal (z-score) [17]: -0.177
glycan array binding signal (z-score) [18]: -0.272
glycan array binding signal (z-score) [19]: -0.295
glycan array binding signal (z-score) (Gal3S(b1-4)Glc6S): -0.141
glycan array binding signal (z-score) (Gal6S(b1-4)GlcNAc6S): -0.295
glycan array binding signal (z-score) (GalNAc(a1-3)Gal): 4.28
glycan array binding signal (z-score) (GalNAc(a1-3)GalNAc): -0.266
glycan array binding signal (z-score) (GalNAc(b1-3)GalNAc): -0.307
glycan array binding signal (z-score) (GalNAc(b1-4)GlcNAc): 4.21
glycan array binding signal (z-score) [20]: 4.13
glycan array binding signal (z-score) (GalNAc(b1-4)GlcNAc6S): 4.56
glycan array binding signal (z-score) (GalNAc(b1-6)GalNAc): -0.303
glycan array binding signal (z-score) (GlcA(b1-3)Gal): -0.309
